# ± gives the standard deviation of the averaged measurements.
# Columns and labels:
# Assay in all cases: promoter activity interaction Z-score (Lux/OD deviation from empty-vector control); higher = stronger promoter induction by the compound
# [1] = test system: E. coli BW25113 acrABp lux reporter
# How it was run: (§1)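 Reporter strains of E. coli BW25113 grew at 37°C in 40 µl LB Lennox in 384-well plates. Readings of OD600 and luminescence were taken every 30 min over 12 h, integrated over 0–8 h (wild type) or 1–9 h (deletion strains), and wells below 10% of the median growth value were excluded. Scores are Z-transformed residuals of growth-normalised luminescence from a fit against a control.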
# [2] = test system: E. coli BW25113 micFp lux reporter
# How it was run: as §1
# [3] = test system: E. coli BW25113 ompFp lux reporter
# How it was run: as §1
# [4] = test system: E. coli BW25113 robp lux reporter
# How it was run: as §1
# [5] = test system: E. coli BW25113 soxSp lux reporter
# How it was run: as §1
# [6] = test system: E. coli BW25113 tolCp lux reporter
# How it was run: as §1
# [7] = 20 µg/ml, genetic background: wild type
# [8] = 20 µg/ml, genetic background: ΔmarA
# [9] = 20 µg/ml, genetic background: Δrob
# [10] = 20 µg/ml, genetic background: ΔsoxS
# [11] = 39.9 µg/ml, genetic background: wild type
# [12] = 39.9 µg/ml, genetic background: ΔmarA
# [13] = 39.9 µg/ml, genetic background: Δrob
# [14] = 39.9 µg/ml, genetic background: ΔsoxS
# [15] = 79.8 µg/ml, genetic background: wild type
# [16] = 79.8 µg/ml, genetic background: ΔmarA
# [17] = 79.8 µg/ml, genetic background: Δrob
# [18] = 79.8 µg/ml, genetic background: ΔsoxS
# [19] = 159.6 µg/ml, genetic background: wild type
# [20] = 159.6 µg/ml, genetic background: ΔmarA
# [21] = 159.6 µg/ml, genetic background: Δrob
# [22] = 159.6 µg/ml, genetic background: ΔsoxS
compound,measurement,setting,value
NC[C@H](O)c1ccc(O)c(O)c1 [Noradrenalin],promoter activity interaction Z-score,[1]; [7],0.191 ± 0.043
same,promoter activity interaction Z-score,[1]; [8],0.362 ± 0.59
same,promoter activity interaction Z-score,[1]; [9],0.47 ± 0.3
same,promoter activity interaction Z-score,[1]; [10],0.122 ± 0.4
same,promoter activity interaction Z-score,[1]; [11],0.0636 ± 0.28
same,promoter activity interaction Z-score,[1]; [12],0.359 ± 0.28
same,promoter activity interaction Z-score,[1]; [13],0.344 ± 0.66
same,promoter activity interaction Z-score,[1]; [14],0.23 ± 0.37
same,promoter activity interaction Z-score,[1]; [15],0.335 ± 0.023
same,promoter activity interaction Z-score,[1]; [16],-0.978 ± 0.27
same,promoter activity interaction Z-score,[1]; [17],0.541 ± 0.3
same,promoter activity interaction Z-score,[1]; [18],0.0112 ± 0.031
same,promoter activity interaction Z-score,[1]; [19],0.208 ± 0.26
same,promoter activity interaction Z-score,[1]; [20],0.422 ± 0.39
same,promoter activity interaction Z-score,[1]; [21],0.664 ± 0.6
same,promoter activity interaction Z-score,[1]; [22],0.626 ± 0.16
same,promoter activity interaction Z-score,[2]; [7],-0.0178 ± 0.045
same,promoter activity interaction Z-score,[2]; [8],0.0504 ± 0.056
same,promoter activity interaction Z-score,[2]; [9],-0.0409 ± 0.027
same,promoter activity interaction Z-score,[2]; [10],0.0398 ± 0.17
same,promoter activity interaction Z-score,[2]; [11],-0.101 ± 0.2
same,promoter activity interaction Z-score,[2]; [12],-0.00878 ± 0.065
same,promoter activity interaction Z-score,[2]; [13],-0.0156 ± 0.16
same,promoter activity interaction Z-score,[2]; [14],-0.114 ± 0.0037
same,promoter activity interaction Z-score,[2]; [15],0.00145 ± 0.18
same,promoter activity interaction Z-score,[2]; [16],-0.0653 ± 0.027
same,promoter activity interaction Z-score,[2]; [17],-0.14 ± 0.2
same,promoter activity interaction Z-score,[2]; [18],0.0484 ± 0.0015
same,promoter activity interaction Z-score,[2]; [19],-0.129 ± 0.14
same,promoter activity interaction Z-score,[2]; [20],-0.17 ± 0.03
same,promoter activity interaction Z-score,[2]; [21],-0.105 ± 0.047
same,promoter activity interaction Z-score,[2]; [22],-0.0781 ± 0.094
same,promoter activity interaction Z-score,[3]; [7],0.507 ± 0.061
same,promoter activity interaction Z-score,[3]; [8],0.708 ± 0.42
same,promoter activity interaction Z-score,[3]; [9],0.59 ± 0.074
same,promoter activity interaction Z-score,[3]; [10],0.138 ± 0.1
same,promoter activity interaction Z-score,[3]; [11],0.854 ± 0.025
same,promoter activity interaction Z-score,[3]; [12],0.48 ± 0.12
same,promoter activity interaction Z-score,[3]; [13],0.602 ± 0.42
same,promoter activity interaction Z-score,[3]; [14],0.403 ± 0.22
same,promoter activity interaction Z-score,[3]; [15],0.895 ± 0.33
same,promoter activity interaction Z-score,[3]; [16],0.0373 ± 0.12
same,promoter activity interaction Z-score,[3]; [17],0.307 ± 0.14
same,promoter activity interaction Z-score,[3]; [18],0.13 ± 0.09
same,promoter activity interaction Z-score,[3]; [19],1.01 ± 0.25
same,promoter activity interaction Z-score,[3]; [20],0.851 ± 0.14
same,promoter activity interaction Z-score,[3]; [21],0.476 ± 1.1
same,promoter activity interaction Z-score,[3]; [22],1.13 ± 0.2
same,promoter activity interaction Z-score,[4]; [7],0.547 ± 0.64
same,promoter activity interaction Z-score,[4]; [8],0.384 ± 0.1
same,promoter activity interaction Z-score,[4]; [9],0.384 ± 0.47
same,promoter activity interaction Z-score,[4]; [10],1.12 ± 0.86
same,promoter activity interaction Z-score,[4]; [11],0.762 ± 0.056
same,promoter activity interaction Z-score,[4]; [12],1.14 ± 0.33
same,promoter activity interaction Z-score,[4]; [13],0.129 ± 0.011
same,promoter activity interaction Z-score,[4]; [14],0.395 ± 0.56
same,promoter activity interaction Z-score,[4]; [15],0.33 ± 0.14
same,promoter activity interaction Z-score,[4]; [16],-0.159 ± 0.14
same,promoter activity interaction Z-score,[4]; [17],-0.0403 ± 0.17
same,promoter activity interaction Z-score,[4]; [18],0.042 ± 0.74
same,promoter activity interaction Z-score,[4]; [19],0.223 ± 0.48
same,promoter activity interaction Z-score,[4]; [20],-0.276 ± 0.24
same,promoter activity interaction Z-score,[4]; [21],-0.36 ± 0.58
same,promoter activity interaction Z-score,[4]; [22],-0.182 ± 0.36
same,promoter activity interaction Z-score,[5]; [7],-0.0849 ± 0.038
same,promoter activity interaction Z-score,[5]; [8],-0.0801 ± 0.073
same,promoter activity interaction Z-score,[5]; [9],-0.113 ± 0.058
same,promoter activity interaction Z-score,[5]; [10],0.0191 ± 0.33
same,promoter activity interaction Z-score,[5]; [11],0.0167 ± 0.12
same,promoter activity interaction Z-score,[5]; [12],-0.0796 ± 0.033
same,promoter activity interaction Z-score,[5]; [13],-0.0193 ± 0.2
same,promoter activity interaction Z-score,[5]; [14],0.0258 ± 0.27
same,promoter activity interaction Z-score,[5]; [15],-0.0633 ± 0.035
same,promoter activity interaction Z-score,[5]; [16],-0.258 ± 0.028
same,promoter activity interaction Z-score,[5]; [17],-0.159 ± 0.19
same,promoter activity interaction Z-score,[5]; [18],-0.00763 ± 0.11
same,promoter activity interaction Z-score,[5]; [19],-0.154 ± 0.0074
same,promoter activity interaction Z-score,[5]; [20],-0.357 ± 0.097
same,promoter activity interaction Z-score,[5]; [21],-0.388 ± 0.16
same,promoter activity interaction Z-score,[5]; [22],-0.0342 ± 0.11
same,promoter activity interaction Z-score,[6]; [7],0.0786 ± 0.23
same,promoter activity interaction Z-score,[6]; [8],0.206 ± 1.2
same,promoter activity interaction Z-score,[6]; [9],-0.339 ± 0.25
same,promoter activity interaction Z-score,[6]; [10],-0.485 ± 0.31
same,promoter activity interaction Z-score,[6]; [11],-0.478 ± 0.28
same,promoter activity interaction Z-score,[6]; [12],0.198 ± 0.13
same,promoter activity interaction Z-score,[6]; [13],-0.000984 ± 1.4
same,promoter activity interaction Z-score,[6]; [14],-0.431 ± 0.54
same,promoter activity interaction Z-score,[6]; [15],0.0142 ± 0.56
same,promoter activity interaction Z-score,[6]; [16],-0.267 ± 0.49
same,promoter activity interaction Z-score,[6]; [17],0.254 ± 0.35
same,promoter activity interaction Z-score,[6]; [18],-0.273 ± 0.31
same,promoter activity interaction Z-score,[6]; [19],-0.957 ± 1.4
same,promoter activity interaction Z-score,[6]; [20],-0.659 ± 0.07
same,promoter activity interaction Z-score,[6]; [21],-0.565 ± 0.4
same,promoter activity interaction Z-score,[6]; [22],-0.633 ± 0.011
